The source made the active and inactive calls. The calls were made as follows: active = hit-call score of the fitted dose curve at least 0.9, where 1 is the maximum; inactive = score below 0.9.
Columns and labels:
[1] = read-out: Fatty acid synthase (Homo sapiens) (UniProt P49327); experiment: LTEA_HepaRG_FASN: Life Technologies and Expression Analysis (LTEA) Assay for Fatty Acid Synthase (FASN) using HepaRG (AID 2283448); conditions: mRNA level, 48 h; actives raise or lower the signal
Outline: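 FASN expression changes, up or down relative to 0.5% DMSO, were measured by qRT-PCR in human HepaRG cells after 48 h treatment with chemicals at eight concentrations (half-log steps from 100 uM).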

[2] = read-out: Cyclin D2 (CCND2), CCND2 (gene 894); experiment: LTEA_HepaRG_CCND2: Life Technologies and Expression Analysis (LTEA) Assay for Cyclin D2 (CCND2) using HepaRG (AID 2283449); conditions: mRNA level, 48 h; actives raise or lower the signal;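 also: CCND2 transcript measured by TaqMan qRT-PCR and normalised to three housekeeping genes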
Outline: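 Differentiated human HepaRG cells were exposed for 48 h in serum-free induction medium to eight half-log concentrations topping at 100 uM (0.5% DMSO vehicle). CCND2 mRNA was quantified by TaqMan qRT-PCR, normalised to ACTB, GAPDH and POLR2A, and fitted bidirectionally against DMSO.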

[3] = read-out: Cyclin Dependent Kinase Inhibitor 1A (CDKN1A), CDKN1A (gene 1026); experiment: LTEA_HepaRG_CDKN1A: Life Technologies and Expression Analysis (LTEA) Assay for Cyclin Dependent Kinase Inhibitor 1A (CDKN1A) using HepaRG (AID 2283450); conditions: mRNA level, 48 h; actives raise or lower the signal
Outline: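 HepaRG, 48 h dosing, 8-pt half-log series from 100 uM top, 0.5% DMSO vehicle, duplicates. Readout: TaqMan qRT-PCR of CDKN1A transcript, housekeeping-normalized (ACTB, GAPDH, POLR2A). Up/down curve fit relative to DMSO.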

[4] = read-out: Cyclin D1 (CCND1), CCND1 (gene 595); experiment: LTEA_HepaRG_CCND1: Life Technologies and Expression Analysis (LTEA) Assay for Cyclin D1 (CCND1) using HepaRG (AID 2283451); conditions: mRNA level, 48 h; actives raise or lower the signal
Outline: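 qRT-PCR (Fluidigm 96.96 array) read-out of transcript level, housekeeping-normalized (ACTB/GAPDH/POLR2A). HepaRG cells, 48 h chemical exposure, 8-point half-log series from 100 uM, 0.5% DMSO vehicle; gain or loss relative to DMSO baseline.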

[5] = read-out: catalase (CAT), CAT (gene 847); experiment: LTEA_HepaRG_CAT: Life Technologies and Expression Analysis (LTEA) Assay for catalase (CAT) using HepaRG (AID 2283452); conditions: mRNA level, 48 h; actives raise or lower the signal
Outline: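 Differentiated HepaRG cells in serum-free induction medium were dosed 48 h in duplicate, eight half-log concentrations from 100 uM in 0.5% DMSO. Transcript measured by TaqMan qRT-PCR, normalised to ACTB/GAPDH/POLR2A, fitted bidirectionally against DMSO.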

[6] = read-out: flavin-containing dimethylaniline monooxygenases 3 (FMO3), FMO3 (gene 2328); experiment: LTEA_HepaRG_FMO3: Life Technologies and Expression Analysis (LTEA) Assay for flavin-containing dimethylaniline monooxygenases 3 (FMO3) using HepaRG (AID 2283453); conditions: mRNA level, 48 h; actives raise or lower the signal
Outline: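 Differentiated HepaRG cells in serum-free induction medium, exposed 48 h in duplicate to 8 half-log concentrations up to 100 uM in 0.5% DMSO. FMO3 mRNA by qRT-PCR, normalized to ACTB, GAPDH, POLR2A; bidirectional fit vs DMSO.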

[7] = read-out: Cytochrome P450 (CYP1A1), CYP1A1 (gene 1543); experiment: LTEA_HepaRG_CYP1A1: Life Technologies and Expression Analysis (LTEA) Assay for Cytochrome P450 (CYP1A1) using HepaRG (AID 2283454); conditions: mRNA level, 48 h; actives raise or lower the signal
Outline: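 qRT-PCR read-out: CYP1A1 transcript normalized to three housekeeping genes, fitted bidirectionally against 0.5% DMSO vehicle baseline. Human HepaRG cells, 48 h chemical exposure, 8-point half-log series topping at 100 uM.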

[8] = read-out: CFLAR gene, CFLAR (gene 8837); experiment: LTEA_HepaRG_CFLAR: Life Technologies and Expression Analysis (LTEA) Assay for CFLAR gene using HepaRG (AID 2283455); conditions: mRNA level, 48 h; actives raise or lower the signal
Outline: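 HepaRG cells were plated for 48 h, switched to serum-free induction medium, then exposed in duplicate for 48 h to 8 concentrations (top 100 uM, half-log steps, 0.5% DMSO). CFLAR mRNA was measured by qRT-PCR, normalized to ACTB, GAPDH and POLR2A.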

[9] = read-out: Forkhead box O1 (FOXO1), FOXO1 (gene 2308); experiment: LTEA_HepaRG_FOXO1: Life Technologies and Expression Analysis (LTEA) Assay for Forkhead box O1 (FOXO1) using HepaRG (AID 2283456); conditions: mRNA level, 48 h; actives raise or lower the signal
Outline: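 Differentiated human HepaRG cells in serum-free induction medium were exposed in duplicate for 48 h to eight half-log concentrations (top 100 uM, 0.5% DMSO). FOXO1 mRNA was measured by TaqMan qRT-PCR, normalised to ACTB, GAPDH and POLR2A, and fitted bidirectionally against DMSO.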

[10] = read-out: growth arrest and DNA damage 45 (GADD45A), GADD45A (gene 1647); experiment: LTEA_HepaRG_GADD45A: Life Technologies and Expression Analysis (LTEA) Assay for growth arrest and DNA damage 45 (GADD45A) using HepaRG (AID 2283458); conditions: mRNA level, 48 h; actives raise or lower the signal
Outline: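 Cells plated and cultured 48 h, switched to serum-free induction medium, then dosed for 48 h (100 uM top, half-log dilutions, 0.5% DMSO). RNA was isolated and transcript measured by Fluidigm qRT-PCR.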

[11] = CEETOX_H295R_11DCORT: CeeTox H295R High-throughput Steroidogenesis Assay for 11-Deoxycortisol (11DCORT) (AID 2283432); conditions: actives raise or lower the signal;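 as to AC50: 11-deoxycortisol secreted into the medium measured by LC-MS/MS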
Outline: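 H295R cells; 10 uM forskolin prestim 48 h; compound in 0.1% DMSO 48 h; media extracted with MTBE; 11-deoxycortisol by LC-MS/MS, 7-point standard curve; gain/loss vs DMSO baseline; viability by MTT in same wells.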

[12] = CEETOX_H295R_OHPREG: CeeTox H295R High-throughput Steroidogenesis Assay for OH-Pregnenolone (OHPREG) (AID 2283434); conditions: actives raise or lower the signal
Outline: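 Human adrenal H295R cells were prestimulated 48 h with 10 uM forskolin, then exposed 48 h to chemical in 0.1% DMSO. Medium 17alpha-hydroxypregnenolone was quantified by HPLC-MS/MS after MTBE extraction; bidirectional fitting versus DMSO baseline.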

[13] = CEETOX_H295R_OHPROG: CeeTox H295R High-throughput Steroidogenesis Assay for OH-Progesterone (OHPROG) (AID 2283435); conditions: actives raise or lower the signal;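 as to AC50: 17alpha-hydroxyprogesterone secreted into medium measured by HPLC-MS/MS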
Outline: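 H295R, 10 uM forskolin prestim 48 h; cmpd in 0.1% DMSO 48 h; medium MTBE-extracted, HPLC-MS/MS for OH-progesterone; 7-pt std curve; bidirectional fit vs DMSO; MTT viability, chemicals diluted until viability >/=70%.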

[14] = CEETOX_H295R_ANDR: CeeTox H295R High-throughput Steroidogenesis Assay for Androstenedione (ANDR) (AID 2283436); conditions: actives raise or lower the signal
Outline: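 H295R human adrenal cells (passages ≤10) were exposed to test chemicals for 48 h; androstenedione in medium was MTBE-extracted and quantified by HPLC-MS/MS against a 7-point standard curve. Bidirectional fitting used DMSO as baseline.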

[15] = CEETOX_H295R_CORTIC: CeeTox H295R High-throughput Steroidogenesis Assay for Corticosterone (CORTIC) (AID 2283437); conditions: actives raise or lower the signal;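 also: corticosterone secreted into medium quantified by mass spectrometry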
Outline: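 H295R cells were prestimulated 48 h with 10 uM forskolin, then exposed 48 h to test chemical in 0.1% DMSO. Medium corticosterone was MTBE-extracted and quantified by HPLC-MS/MS; bidirectional fit versus DMSO baseline.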

[16] = CEETOX_H295R_CORTISOL: CeeTox H295R High-throughput Steroidogenesis Assay for Cortisol (AID 2283438); conditions: actives raise or lower the signal;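 also: cortisol secreted into medium quantified by LC-MS/MS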
Outline: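 Forskolin 10 uM 48 h prestim → test cmpd in DMSO (0.1% final) 48 h → medium MTBE-extracted → LC-MS/MS cortisol vs 7-pt std curve. Gain/loss of signal fitted vs DMSO. MTT viability in same wells.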

[17] = CEETOX_H295R_DOC: CeeTox H295R High-throughput Steroidogenesis Assay for DOC (AID 2283439); conditions: actives raise or lower the signal
Outline: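 Readout: 11-deoxycorticosterone in culture medium by reverse-phase C18 HPLC with ESI+ tandem MS after MTBE extraction. Cells: H295R, forskolin-primed (10 uM, 48 h), chemical-treated 48 h; DMSO 0.1% final. Activity fitted bidirectionally versus DMSO.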

[18] = CEETOX_H295R_ESTRADIOL: CeeTox H295R High-throughput Steroidogenesis Assay for Estradiol (AID 2283440); conditions: actives raise or lower the signal;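 also: estradiol secreted into medium quantified by LC-MS/MS after dansyl derivatisation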
Outline: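 H295R, 48 h forskolin (10 uM) prestim → 48 h compound, 0.1% DMSO final. Estradiol in medium: MTBE extraction, dansyl chloride derivatization, LC-MS/MS. Fit bidirectional vs DMSO baseline; MTT viability in same wells.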

[19] = CEETOX_H295R_ESTRONE: CeeTox H295R High-throughput Steroidogenesis Assay for Estrone (AID 2283441); conditions: actives raise or lower the signal;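 also: estrone secreted into medium measured by LC-MS/MS after dansyl derivatization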
Outline: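 H295R cells prestimulated 48 h with 10 uM forskolin, then exposed 48 h to chemicals in 0.1% DMSO final; estrone in medium extracted with MTBE, dansyl-derivatized, quantified by HPLC-MS/MS; bidirectional fitting versus DMSO, viability by MTT.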

[20] = CEETOX_H295R_TESTO: CeeTox H295R High-throughput Steroidogenesis Assay for Testosterone (TESTO) (AID 2283457); conditions: actives raise or lower the signal;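 as to AC50: cells exposed to chemicals for 48 h before medium collection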
Outline: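 Readout: testosterone quantified by HPLC-MS/MS (C18, ESI positive) after MTBE liquid-liquid extraction of culture medium. Cells were H295R, 48 h chemical exposure per OECD 456 with modifications. Gain or loss of signal fitted relative to DMSO.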

Measured: AC50

Fatty acid synthase (Homo sapiens), sequence (P49327 whole entry, looked up): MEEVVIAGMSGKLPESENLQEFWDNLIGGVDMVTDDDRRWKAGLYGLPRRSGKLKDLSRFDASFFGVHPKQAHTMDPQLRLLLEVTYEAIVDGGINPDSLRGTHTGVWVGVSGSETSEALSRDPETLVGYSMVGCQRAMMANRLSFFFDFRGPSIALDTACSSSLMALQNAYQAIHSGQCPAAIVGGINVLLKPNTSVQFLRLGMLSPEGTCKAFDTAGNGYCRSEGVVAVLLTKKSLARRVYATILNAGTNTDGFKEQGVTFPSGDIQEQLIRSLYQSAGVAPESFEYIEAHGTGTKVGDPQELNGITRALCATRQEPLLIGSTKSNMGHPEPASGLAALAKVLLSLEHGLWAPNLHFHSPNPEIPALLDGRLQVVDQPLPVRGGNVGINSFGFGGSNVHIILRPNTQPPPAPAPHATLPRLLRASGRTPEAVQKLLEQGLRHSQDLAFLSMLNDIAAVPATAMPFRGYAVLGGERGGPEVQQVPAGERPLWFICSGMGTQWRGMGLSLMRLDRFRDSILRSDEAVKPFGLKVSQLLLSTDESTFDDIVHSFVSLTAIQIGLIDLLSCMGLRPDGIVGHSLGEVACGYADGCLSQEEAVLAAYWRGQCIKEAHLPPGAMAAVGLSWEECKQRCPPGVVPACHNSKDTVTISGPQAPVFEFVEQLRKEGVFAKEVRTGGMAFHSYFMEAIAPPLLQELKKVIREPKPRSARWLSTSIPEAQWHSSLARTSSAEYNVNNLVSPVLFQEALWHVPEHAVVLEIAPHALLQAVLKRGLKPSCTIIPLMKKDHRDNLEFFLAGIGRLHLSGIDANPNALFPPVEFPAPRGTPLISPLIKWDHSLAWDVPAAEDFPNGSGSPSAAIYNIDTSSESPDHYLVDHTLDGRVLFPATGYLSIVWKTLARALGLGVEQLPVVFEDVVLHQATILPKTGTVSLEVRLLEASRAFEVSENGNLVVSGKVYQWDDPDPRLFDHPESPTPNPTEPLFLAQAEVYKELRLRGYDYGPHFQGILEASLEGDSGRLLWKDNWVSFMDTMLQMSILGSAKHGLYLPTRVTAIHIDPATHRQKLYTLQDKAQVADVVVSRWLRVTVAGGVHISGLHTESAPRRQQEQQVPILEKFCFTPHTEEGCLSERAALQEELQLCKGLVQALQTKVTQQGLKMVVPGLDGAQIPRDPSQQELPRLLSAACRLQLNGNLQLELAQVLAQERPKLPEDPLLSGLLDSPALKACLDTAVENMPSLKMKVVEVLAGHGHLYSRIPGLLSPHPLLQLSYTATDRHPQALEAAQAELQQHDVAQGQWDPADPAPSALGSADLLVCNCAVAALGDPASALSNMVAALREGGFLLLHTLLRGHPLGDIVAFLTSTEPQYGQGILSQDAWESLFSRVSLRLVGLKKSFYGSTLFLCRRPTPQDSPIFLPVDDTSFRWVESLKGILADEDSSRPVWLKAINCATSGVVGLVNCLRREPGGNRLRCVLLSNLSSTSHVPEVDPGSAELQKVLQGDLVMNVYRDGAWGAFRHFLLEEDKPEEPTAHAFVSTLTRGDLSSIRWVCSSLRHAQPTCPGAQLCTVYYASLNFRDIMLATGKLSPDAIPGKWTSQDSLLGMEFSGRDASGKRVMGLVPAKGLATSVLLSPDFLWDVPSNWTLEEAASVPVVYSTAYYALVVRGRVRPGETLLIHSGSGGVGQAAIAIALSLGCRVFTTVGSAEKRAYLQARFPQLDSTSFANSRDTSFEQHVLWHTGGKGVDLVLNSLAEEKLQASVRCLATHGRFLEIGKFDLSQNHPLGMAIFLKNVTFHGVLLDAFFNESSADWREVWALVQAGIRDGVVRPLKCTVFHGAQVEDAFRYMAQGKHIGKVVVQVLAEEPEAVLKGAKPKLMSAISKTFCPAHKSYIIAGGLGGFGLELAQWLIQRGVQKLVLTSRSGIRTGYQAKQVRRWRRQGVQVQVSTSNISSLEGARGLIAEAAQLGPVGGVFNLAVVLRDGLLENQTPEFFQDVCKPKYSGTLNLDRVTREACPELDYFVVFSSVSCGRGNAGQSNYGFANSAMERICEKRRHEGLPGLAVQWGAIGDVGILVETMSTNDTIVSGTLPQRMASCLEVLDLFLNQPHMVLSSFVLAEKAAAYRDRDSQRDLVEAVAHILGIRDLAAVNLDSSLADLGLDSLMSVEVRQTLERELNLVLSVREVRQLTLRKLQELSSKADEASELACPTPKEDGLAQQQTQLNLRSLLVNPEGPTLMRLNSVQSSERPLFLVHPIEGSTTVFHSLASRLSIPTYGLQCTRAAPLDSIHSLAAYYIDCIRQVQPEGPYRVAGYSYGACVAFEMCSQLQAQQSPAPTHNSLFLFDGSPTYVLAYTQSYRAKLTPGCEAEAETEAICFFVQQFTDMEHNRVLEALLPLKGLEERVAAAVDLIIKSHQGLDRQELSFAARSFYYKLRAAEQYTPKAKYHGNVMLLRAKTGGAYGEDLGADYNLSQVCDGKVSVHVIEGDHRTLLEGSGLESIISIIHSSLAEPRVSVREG

CCCCCCCCCCCCCCC
inactive: [1] | [2] | [3] | [4] | [5] | [6] | [8] | [9] | [10]
active: [7] 50 µM

CC(C)(c1ccc(Oc2ccc(N)cc2)cc1)c1ccc(Oc2ccc(N)cc2)cc1
active: [11] 0.249 µM | [12] 0.0361 µM | [13] 0.235 µM | [14] 0.234 µM | [15] 0.229 µM | [16] 0.401 µM | [17] 0.2 µM | [20] 0.334 µM
inactive: [18] | [19]

CCCCCC(C)OC(=O)COc1ccc(Cl)c2cccnc12 (stereo unspecified)
active: [11] 18.7 µM | [16] 34.9 µM
inactive: [12] | [13] | [15] | [17]

CCCCCCCCCCCCOS(=O)(=O)O
active: [1] 80.7 µM | [6] 85.6 µM | [7] 61.6 µM
inactive: [2] | [3] | [4] | [8] | [9] | [10]

CC(C)CCOCCC(C)C
inactive: [11] | [12] | [13] | [14] | [15] | [16] | [17] | [18] | [19] | [20]

CC(C)(C)c1ccc(O)c(O)c1
active: [16] 50 µM
inactive: [11] | [12] | [13] | [15] | [17]

O=C(NCc1ncc(C(F)(F)F)cc1Cl)c1c(Cl)cccc1Cl
active: [13] 7.42 µM
inactive: [11] | [12] | [14] | [15] | [16] | [17] | [18] | [19] | [20]

Source: PubChem BioAssay (EPA / NIEHS)
